A selection: hits, their analogues and other compounds. The true share with any hit is near 1.9%.
p47phox inh: blocks human p47phox regulatory protein of NADPH oxidases | P14598 | p47phox/p22phox peptide binding, fluorescence polarization, 2 h | inhibition, % at 24.7 µM | 220,000 compounds, 0.53% hits;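 active = inhibition above about 30%, limit read from the data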;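 also: 0% = p47phox with labelled peptide and 100% = labelled peptide alone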
aDG glyco up: increases alpha dystroglycan glycosylation; Pro5-aDG cells, alpha-DG glycosylation AlphaScreen (IIH6); 0% Pro5, 100% B10-LARGE cell signal; activation, % at 10 µM; 360,000 compounds, 0.22% hits; AID 624168;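 active = activation of at least 8% versus controls, or a plate z-score of at least 8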;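 also: Pro5 are CHO cells carrying HIG-tagged alpha-DG that lacks glycosylation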
EBNA-1 inhibitor: blocks EBNA-1 binding to DNA. EBNA-1 DNA binding, fluorescence polarization. inhibition, % at 14.8 µM. 300,000 compounds, 0.34% hits. AID 1950; in the data active = inhibition above about 28%
ZTA counter: ZTA (EBV) inhibition in EBNA-1 counter-screen; P03206; ZTA-DNA binding, fluorescence polarization; inhibition, % at 11 µM; 320,000 compounds, 0.15% hits; AID 2234; in the data active = inhibition above about 33%
Target sequence (P03206 whole entry, looked up): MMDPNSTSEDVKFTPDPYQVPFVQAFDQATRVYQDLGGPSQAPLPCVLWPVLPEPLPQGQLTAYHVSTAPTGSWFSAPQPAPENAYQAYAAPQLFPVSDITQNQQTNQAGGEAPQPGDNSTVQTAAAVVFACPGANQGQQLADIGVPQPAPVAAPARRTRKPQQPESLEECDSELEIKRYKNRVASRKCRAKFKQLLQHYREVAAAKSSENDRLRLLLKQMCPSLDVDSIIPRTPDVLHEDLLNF
PG9 Ab binder: binds the HIV-1 gp120 antibody PG9 | TR-FRET gp120-PG9 antibody binding | 360,000 compounds, 0.43% hits | inhibition, % at 6.7 µM; in the data active = inhibition above about 8.5%
NR1D1 modulator: modulators of human Rev-erb alpha DNA binding; P20393; Rev-erbα–FITC-DNA binding, fluorescence polarization, 90 min; activity, % at 10 µM; 370,000 compounds, 0.79% hits;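 active = activity above about 14%, limit read from the data; passing the limit was not always enough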;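 also: 0% = DMSO wells with 35 nM protein and 100% = DMSO wells with 750 nM protein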
NR1D1 mod conf: Rev-erb alpha (human) modulation, hit confirmation. 3,000 compounds, 61% hits. shares compounds with NR1D1 modulator. Rev-erb alpha FITC-DNA binding, fluorescence polarization, 90 min. AID 1259319. activation, % at 25 µM;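 active = activation at or above a set limit, or at least 3 SD above the negative control mean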;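 also: 0% = 35 nM protein with DMSO and 100% = 750 nM protein high control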
RORg DNA counter: affects RORgamma DNA binding in a Rev-erb alpha counter-screen; shares compounds with NR1D1 modulator; purified RORgamma protein-FITC-DNA binding, fluorescence polarization; IC50, µM; 910 compounds, 8% hits; AID 1259320;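 active = Compounds whose fitted half-maximal concentration for disrupting protein-DNA binding is below 10 micromolar; the record names Rev-erb in its text, so the target is in doubt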
* hit, by the source's call; i = inactive; · = no result given.

SMILES	p47phox inh	aDG glyco up	EBNA-1 inhibitor	ZTA counter	PG9 Ab binder	NR1D1 modulator	NR1D1 mod conf	others
Cc1ccc2c3c(c(SCC(=O)Nc4nonc4C)nc2c1)CCCC3	-2	0	9	-3	0	26*	39*	RORg DNA counter=>40
CC(=O)NC(=S)Nc1cccc2ccc(C)nc12	-13	0	-6	-6	0	5	·
CSc1nnc2c3cc(F)ccc3n(Cc3ccccc3)c2n1	·	0	10	2	1	59*	47*	RORg DNA counter=>40
COc1ccc(-c2c(Cc3ccccc3)nc(NC(=O)c3ccccc3F)n2C)cc1	·	·	·	·	·	3	·
O=C(COc1ncnc2c(Cl)cc(Cl)cc12)NC1CCCCCC1	-10	1	-2	-8	-1	30*	32*	RORg DNA counter=1.3*
Cc1nn(Cc2ccc(Cl)cc2)c(C)c1NC(=O)CSc1nc2c(c(C(F)(F)F)n1)CCc1ccccc1-2	45*	0	9	-9	0	32*	25*
COC(=O)c1cc2ccsc2n1CC(=O)N1CCCc2ccccc21	-5	0	13	1	-1	1	·
Cc1ccc(-c2cc(C(F)F)nc3sc4c(=O)[nH]cnc4c23)cc1	·	0	·	-1	3	107*	113*	RORg DNA counter=>40
CCN(CC)c1ccc(C=Nc2ccc(C)cc2)c(O)c1	-2	0	9	-3	-2	2	·
COc1ccc(C2C(C(=O)Nc3cc(OC)c(OC)c(OC)c3)CCC(=O)N2c2ccc(OC)cc2)cc1 (stereo not given)	·	·	·	·	·	0	·
CSc1cc(-c2ccc(Cl)cc2)n(Cc2ccccc2)c(=O)c1C#N	-1	0	0	-7	-4	32*	14
CCS(=O)(=O)c1nc(S(=O)(=O)c2ccc(Cl)cc2)c(NCCCN2CCCC2=O)s1	·	0	-14	-9	-3	-1	·
O=C1COc2ccc(C(=O)CSc3nnc(Cc4ccccc4)o3)cc2N1	·	0	20	6	6	18*	21*
Cc1ccc(C)c(NC(=O)c2ccc(CS(=O)(=O)Cc3ccccc3C)o2)c1	·	·	·	·	·	4	·
CCc1noc(C)c1C(=O)Nc1nc(-c2ccc(Cl)cc2Cl)c(C)s1	0	0	-6	15	4	32*	25*
COc1ccc(C(=O)NC(=S)Nc2nc(C)c(C(=O)N(C)C)s2)cc1	-5	0	12	0	-3	0	·
O=C(Nc1nc2ccc(Cl)cc2s1)c1cccc(N2C(=O)CCC2=O)c1	·	0	6	-9	1	43*	7
CC(C)CNc1cccc2c1S(=O)(=O)N(Cc1cn(Cc3ccc(F)cc3)nn1)Cc1ccccc1O2	·	·	·	·	·	1	·
CCC(CC)COC(=O)C1=C(C)NC(=O)NC1c1ccc(OC)cc1 (stereo not given)	·	0	6	0	-2	21*	20*
COc1cc(SC)ccc1C(=O)Nc1ccc(Cl)cn1	-5	0	5	7	0	18*	34*	RORg DNA counter=i
O=C(CCC(=O)N1CCN(C2c3ccccc3-c3ccccc32)CC1)Nc1nnc(C(F)(F)F)s1	·	·	·	·	·	4	·
COc1ccccc1C(=O)Nc1ccc(Oc2ncnc3sc(-c4ccccc4)cc23)cc1	-13	1	-14	-6	1	46*	21*
CCN1C(=O)/C(=C\N2CCN(c3ccc(F)cc3)CC2)SC1=S	0	0	-8	-9	4	213*	251*	RORg DNA counter=i
CCOC(=O)c1c(-c2cccs2)csc1NC(=O)c1ccco1	-21	0	-7	-5	-2	36*	11
COc1cc2oc(=O)c3c(c2cc1OCC(=O)c1c(C)n(C)c2ccccc12)CCCC3	-172	0	5	-9	-1	36*	-12
C[C@H]1[C@@H](OC(=O)Nc2ccc(C#N)cc2)CC[C@@]23CCCN2C(=O)CCC[C@@H]13	·	·	·	·	·	-1	·
Cc1cccc(Cn2cc(CN3CC(N(C)CCCOC(=O)c4cc(C)cc(C)c4)CS3(=O)=O)nn2)c1 (stereo not given)	·	·	·	·	·	-2	·
C=CCSc1nc(N)c(C(=O)Nc2ccccc2OC)cc1C(=O)Nc1ccccc1	-11	0	7	8	3	20*	15
CCN1CCN(c2cc(N3CCN(C(=O)c4ccco4)CC3)c3c4c(onc24)-c2ccccc2C3=O)CC1	·	-1	5	12	·	·	·

Bioassay records deposited in PubChem by several laboratories.
